Assay results reported in ChEMBL document CHEMBL4513216, “Probing the Open Global Health Chemical Diversity Library for Multistage-Active Starting Points for Next-Generation Antimalarials” (ACS Infect Dis, 2020).
The campaign covered roughly 68,000 compounds. About 2,700 (4%) showed an effect of 50% or more. The full list was thinned out, with strong results kept by preference.

Test system: Plasmodium berghei
Test: Screen against P. berghei liver stage (PbLuc), transformed with Luciferase, at 2uM
Type: functional, HepG2
Details: tested at 2 uM

Structure (SMILES) | INHIBITION [%]
CCc1c(C(=O)O)nnn1-c1cc(C)cc(C)c1 | -50.41
Cc1cc(C(=O)NCc2c(C)nn(C)c2C)nc(N2CCOCC2)n1 | -68.8
COC[C@@]12CCO[C@@H]1CCN(C(=O)COc1ccc(C)cc1)C2 | -42.87
O=C(NC1CCCCNC1=O)c1cc2ccccc2[nH]c1=O (configuration not stated) | -0.79
CN(CCCc1cnn(C)c1)Cc1cc2n(n1)CCNC2 | 19.66
Cc1cccc(NC(=O)CNC(=O)c2ccccc2F)c1 | 53.99
Cn1cc(CN2CC[C@@H](NS(C)(=O)=O)[C@@H]2Cc2cccnc2)cn1 | -28.13
CC(C)C[C@@H](CO)n1cc(-c2cncnc2)nn1 | 26.99
CN(CC(=O)N1CCC(N(C)c2ccccc2)CC1)c1cnccn1 | -35.47
O=C1C(NS(=O)(=O)c2cccc(F)c2)CCN1Cc1ccccc1 (configuration not stated) | 54.29
CCN1CCN(C(=O)NC(C)c2noc(-c3ccccc3)n2)CC1 (configuration not stated) | 88.75
NCC1CCCCN1Cc1cc(O)c2cccc(F)c2n1 (configuration not stated) | -20.95
Cc1cc(C)c2nc(CN3CCC(CN)C3)cc(O)c2c1 (configuration not stated) | 25.06
N#Cc1cccc(CN2CC3(CCCCN3c3cncnc3)CC2=O)c1 (configuration not stated) | -29.69
CCOCc1nnc(NCc2ccsc2)o1 | -19.14
CCOc1ccccc1CC(=O)N1C[C@@H](C(=O)O)[C@H](c2ccncc2)C1 | -36.68
O=C(CCNCc1cccc2c1OCCCO2)NC1CCCC1 | -42.54
CC(C)N1CCCC(C(=O)N2CCN(c3nsc4ccccc34)CC2)C1 (configuration not stated) | -52.08
COc1ccc(N2CCC(N3C[C@H](NC(C)=O)[C@@H](C(C)C)C3)CC2)cc1 | 55.36
CCc1cc(C)c(C(=O)N2CCCC2CC(=O)c2cnn(C)c2)o1 (configuration not stated) | 9.3
Cc1cccc(CN2CC3(CCN(Cc4ccoc4)CC3)OCC2=O)n1 | 11.99
CCN1C(=O)CO[C@@H]2CN(C(=O)C3CCOCC3)C[C@H]21 | 18.31
O=C(CCc1ccccc1)C1CCCN(Cc2cncn2C2CC2)C1 (configuration not stated) | 21.67
CC(C)NC(=O)CCCn1cnc2ccccc2c1=O | 35.43
CCOc1ccc(N(CC(=O)c2ccccc2)C2=NCCCCC2)cc1 | 20.74
Cn1ccnc1CN(Cc1cccnc1)CC1CCCO1 (configuration not stated) | 41.82

Structure (SMILES) | INHIBITION [%]
CC1CCN(C(=O)CSCCN2CCOCC2)CC1 | 8.64
CCCC(C)NC(=O)CCN1C(=O)CCc2cc(F)ccc21 (configuration not stated) | 6.92
CCCC1COCCN1Cc1ccc(NC(C)=O)cc1 (configuration not stated) | 48.17
Fc1ccc(OCCCNC2=NCCN2)cc1 | 6.36
O=C(NCCn1ccnc1)N1CCCC1c1ccncc1 (configuration not stated) | 53.33
CCCn1cc(C(=O)NC2CCN(CC(=O)NC3CC3)CC2)c(C)n1 | 16.35
Cc1cc(C[C@@H]2COC[C@@H]2NC(=O)CN2CCCC2)on1 | -56.02
O=C(CC1CCCC1)N1CCN(c2ccc(-n3cncn3)nn2)CC1 | 59.76
Cc1ccc(C2(O)CCN(C(=O)CCn3ccc(=O)[nH]c3=O)CC2)nc1 | -3.56
CCOC(=O)N1CCC(NC(C)Cc2cc(C)n[nH]2)CC1 (configuration not stated) | -0.88
Cc1cc(OCC(=O)N2CCCC(c3noc(C)n3)C2)no1 (configuration not stated) | 6.3
O=C(c1cccnc1Oc1ccc(Cl)cc1)N1CC[C@@H](O)C1 | 18.2
COc1c(CNCCNC(=O)c2ccc(C)c(F)c2)c(C)nn1C | -45.21
COC(=O)CC(NC(=O)CCCn1cccn1)c1ccc(Cl)cc1 (configuration not stated) | -18.57
O=C(CN1CCCC1Cn1cccn1)NC1CCOCC1 (configuration not stated) | 4.41
CCCS(=O)(=O)N1Cc2c(ncn2Cc2ccccc2)C[C@H]1C(=O)OC | 39.73
CS(=O)(=O)c1nccn1Cc1ccc(F)cc1Cl | 29.43
O=S(=O)(NCCCn1cncn1)c1ccc2c(c1)OCCO2 | 65.71
COCCn1cncc1-c1nc2c([nH]1)CC(C)(C)CNC2=O | 8.54
Cc1cnc(C(=O)N2CCCC(n3cncn3)C2)cn1 (configuration not stated) | -43.79
Cc1ccc(CN2CCc3nnc(CN4CCCC4=O)n3CC2)s1 | 60.6
COC(=O)CNC(=O)c1sccc1N(C)S(=O)(=O)c1ccc(Cl)cc1 | 3.38
CCO[C@@H]1CCN(C(=O)c2ccnnc2)[C@@H]1Cc1cnn(C)c1 | 18.15
COc1ncnc(N)c1CNCCc1ccc(-n2cccn2)cc1 | 18.37
CN(C)c1ncccc1NC(=O)COCC1CC1 | 64.35
FC(F)(F)c1nc(NC2CCCC2)c2ccccc2n1 | 15.52
